Results reported in PubChem BioAssay (NCATS).
Inconclusive results are not listed. Values without a mark were called inactive. Activity calls are given as the source filed them. Calls follow the shape of the dose curve; as a rule, active = well fitted cell-killing curve with a large enough effect; inconclusive = small, poorly fitted or top-dose-only effect; inactive = no such curve, though single readings can be large or run the other way.

Experiment: qHTS of pediatric cancer cell lines to identify multiple opportunities for drug repurposing: Primary screen for Rh41 cells (AID 1347108);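 also: luminescence drop marks cytotoxic hits; nearly all actives have a fitted effect of over 70% in size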
Conditions: Rh41 rhabdomyosarcoma viability, CellTiter-Glo luminescence, 48 h; series mostly up to 46 µM
Text: Drug repurposing or repositioning has been offered as a strategy for drug development in oncology programs. This approach has special potential for childhood cancers and other rare or orphan diseases, where the expected return on new drug development has been a disincentive to pharmaceuticals. […] In this project we exploit the poly-pharmacology of drugs to discover new indications via phenotypic screening of a panel of 19 well-characterized cell lines derived from solid tumors seen in children and adolescents. The goal is to identify approved drugs with previously unrecognized anticancer properties that has the potential to reveal new mechanisms and biological processes involved in carcinogenesis or drug resistance. We employed a titration-based paradigm (quantitative high-throughput screening or qHTS), where all compounds were tested at multiple concentrations for their effect on cell viability. Concentration-response curves (CRCs) were derived directly from the primary screen, and both potency and efficacy values were used to identify compounds with robust bioactivity profiles. We screened the NIH Chemical Genomics Center (NCGC) Pharmaceutical Collection (NPC) and Mechanism Interrogation Plate (MIPE) small molecule collections of approved and investigational compounds against these cell lines; and measured metabolically active cells after 48 hours of compound treatment as a proxy for cell viability. […] Assay Submitter: Nathalia J. Martinez, National Center for Advancing Translational Sciences, National Institutes of Health, Rockville, MD, USA; email: natalia.martinez@nih.gov Shen, M et al. Quantitative high-throughput phenotypic screening of pediatric cancer cell lines identifies multiple opportunities for drug repurposing. Oncotarget 2017 Dec 19;9(4):4758-4772. PMID 29435139.
The cells were obtained from University of North Carolina (UNC), Pediatric Preclinical Testing Program (PPT), and Coriell Institute (CI). qHTS cell viability assay: Cells were assayed in growth media at a density of 500-1,000 cells/well. Five microliters of cells were dispensed into 1,536-well, white, solid-bottom, TC-treated plates (Greiner Bio One) using a multidrop dispenser and incubated at 37 degrees C, 5% CO2, under a humidified atmosphere for 5 hours. Twenty-three nanoliters of compounds and controls (neutral control DMSO or positive control bortezomib at final concentration of 2.3 µM) were subsequently transferred by Kalypsys pintool. For primary screens, the MIPE collection was tested at 11-point dilutions (final concentrations range from 0.78 nM to 46 µM) and the NPC collection at 8-point dilutions (final concentrations range from 0.59 nM to 46 µM). Compounds tested in follow-up screens were assayed at 11-point dilutions. Cells were incubated for 48 hours, followed by addition of 3 µL of CellTiter-Glo (Promega). After a 15 min incubation at room temperature, samples were analyzed for luminescence intensity using a ViewLux High-throughput CCD imager equipped with clear filters.

Row | Compound | outcome | activity change, negative = cytotoxic
1 | CC(=O)NS(=O)(=O)c1ccc(N)cc1 | inactive | –
2 | COc1ccc(-c2cc(=O)c3c(O)cc(O[C@@H]4O[C@H](CO[C@@H]5O[C@@H](C)[C@H](O)[C@@H](O)[C@H]5O)[C@@H](O)[C@H](O)[C@H]4O)cc3o2)cc1O | inactive | –
3 | CC[N+](C)(CC)CCOC(=O)C1c2ccccc2Oc2ccccc21 | inactive | –
4 | CC1CCN(CCCC(=O)c2ccc(F)cc2)CC1 | inactive | –
5 | N[C@@H](Cc1ccc(O)cc1)C(=O)O | – | 24.2% [at 9.22 µM]
6 | OCC(O)CS (stereo not given) | inactive | –
7 | COc1ccc(NS(=O)(=O)c2ccc(N)cc2)nn1 | inactive | –
8 | O=C(O)c1ccc[n+]([O-])c1 | inactive | –
9 | CCN[C@H]1CN(CCCOC)S(=O)(=O)c2sc(S(N)(=O)=O)cc21 | inactive | –
10 | COc1ccc(C(=O)NCc2ccc(OCCN(C)C)cc2)cc1OC | inactive | –
11 | O=C1C(c2[nH]c3ccccc3c2O)=Nc2ccccc21 | inactive | –
12 | COc1ccccc1OC(=O)Oc1ccccc1OC | inactive | –
13 | Cc1c(C)c2c(c(C)c1OC(=O)c1cccnc1)CC[C@@](C)(CCC[C@H](C)CCC[C@H](C)CCCC(C)C)O2 | inactive | –
14 | CCCCCCCC(=O)OCC(O)CO (stereo not given) | inactive | –
15 | CCCCCOC(=O)Nc1nc(=O)n([C@@H]2O[C@H](C)[C@@H](O)[C@H]2O)cc1F | inactive | –
16 | Cn1cc(C(=O)[C@@H]2CCc3nc[nH]c3C2)c2ccccc21 | inactive | –
17 | NC(=O)c1ccc([N+](=O)[O-])cc1Cl | inactive | –
18 | Cc1[nH]c(C)c(Cl)c(=O)c1Cl | inactive | –
19 | O=C(OOC(=O)c1ccccc1)c1ccccc1 | inactive | –
20 | Cc1c(NC(C)C)c(=O)n(-c2ccccc2)n1C | inactive | –

Row | Compound | outcome | activity change, negative = cytotoxic
21 | CC1(C)[C@@H](OC(=O)CCC(=O)O)CC[C@]2(C)[C@H]3C(=O)C=C4[C@@H]5C[C@@](C)(C(=O)O)CC[C@]5(C)CC[C@@]4(C)[C@]3(C)CC[C@@H]12 | inactive | –
22 | CN[C@@H]1[C@@H](O)[C@@H](O[C@@H]2[C@H](O)[C@H](O[C@H]3OC(CN)=CC[C@H]3N)[C@@H](N)C[C@H]2N)OCC1(C)O (stereo not given in full) | inactive | –
23 | CCCOC(=O)c1ccc(N)cc1 | inactive | –
24 | NC(=O)NC1NC(=O)NC1=O (stereo not given) | inactive | –
25 | O=C(/C=C/c1ccc(O)c(O)c1)O[C@@H]1C[C@@](OC(=O)/C=C/c2ccc(O)c(O)c2)(C(=O)O)C[C@@H](O)[C@@H]1O | inactive | –
26 | O=C(NCN1CCOCC1)c1cnccn1 | inactive | –
27 | O=C(O)c1ccccc1C(=O)Nc1ccc(S(=O)(=O)Nc2nccs2)cc1 | inactive | –
28 | CC(CSC(=O)c1ccccc1)C(=O)N1C[C@@H](Sc2ccccc2)C[C@H]1C(=O)O (stereo not given in full) | inactive | –
29 | COC(=O)c1ccccc1C(=O)c1ccc(OCCN2CCCCC2)cc1 | inactive | –
30 | CC(C)=CCC/C(C)=C/CO | inactive | –
31 | Cc1cc(O)cc(C)c1Cl | inactive | –
32 | CCCNC(C)(C)COC(=O)c1ccccc1 | inactive | –
33 | CC1CCc2cc(F)cc3c(=O)c(C(=O)O)cn1c23 (stereo not given) | inactive | –
34 | CC(C)c1cc2c(cc1S(=O)(=O)O)[C@@]1(C)CCC[C@@](C)(C(=O)O)[C@@H]1CC2 | inactive | –
35 | O=C(O)/C=C/c1ccc(Cn2ccnc2)cc1 | inactive | –
36 | O=c1[nH]c2cc(C(F)(F)F)c(N3CCOCC3)cc2n(CP(=O)(O)O)c1=O | inactive | –
37 | O=C(O)CCCCC1CCSS1 (stereo not given) | inactive | –
38 | Cc1c(I)c(=O)n(-c2ccccc2)n1C | inactive | –
39 | CC(=O)OC[C@H]1O[C@@](COC(C)=O)(O[C@H]2O[C@H](COC(C)=O)[C@@H](OC(C)=O)[C@H](OC(C)=O)[C@H]2OC(C)=O)[C@@H](OC(C)=O)[C@@H]1OC(C)=O | inactive | –
40 | Cc1cc(-n2nc3ccc(Cl)cc3n2)c(O)c(C(C)(C)C)c1 | inactive | –
